Assay outcomes (PubChem BioAssay)
NPC1 promoter act: activates the NPC1 promoter; Huh7 NPC1 promoter luciferase reporter, 24 h; Potency, µM (highest dose often 9.22 µM), for inactives: at the top dose activation, actives largely listed as activators; actives 2.4% (n = 320,000); AID 485313; note: % of control where 0% means no effect; nearly all actives have a fitted effect of over 60% in size
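Stable NPC1-promoter luciferase Huh7 line; cpd (DMSO) 24 h, 37 °C, 5% CO2; Amplite luciferase reagent 10 min RT; luminescence readout. qHTS format.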
FLuc counter: inhibits or activates purified firefly luciferase, miR-21 counter-screen; P08659; purified FLuc, Km substrates, luminescence inhibition; Potency, µM (doses to about 57.5 µM), for the others: at the top dose activity change, negative = inhibition, usual class: inhibitors; actives 6.9% (n = 360,000); AID 588342;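 note: plate controls were vehicle for no effect and reference inhibitor for full effect; nearly all actives have a fitted effect of over 55% in size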
Target sequence (P08659 whole entry, looked up): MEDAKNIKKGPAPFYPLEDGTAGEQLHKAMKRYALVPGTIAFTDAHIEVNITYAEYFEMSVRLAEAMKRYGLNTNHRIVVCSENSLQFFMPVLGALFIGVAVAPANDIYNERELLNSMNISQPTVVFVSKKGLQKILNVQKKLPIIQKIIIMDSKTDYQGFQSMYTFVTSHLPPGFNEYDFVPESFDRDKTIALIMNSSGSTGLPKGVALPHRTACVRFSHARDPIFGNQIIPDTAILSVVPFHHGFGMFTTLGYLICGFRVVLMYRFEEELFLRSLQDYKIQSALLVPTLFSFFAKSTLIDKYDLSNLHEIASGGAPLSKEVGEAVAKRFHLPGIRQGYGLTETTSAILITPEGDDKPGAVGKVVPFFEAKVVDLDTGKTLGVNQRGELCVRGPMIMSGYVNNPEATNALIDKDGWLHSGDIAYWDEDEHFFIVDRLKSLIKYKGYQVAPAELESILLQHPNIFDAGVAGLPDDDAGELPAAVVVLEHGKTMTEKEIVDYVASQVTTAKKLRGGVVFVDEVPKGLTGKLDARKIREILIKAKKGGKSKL
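Biochemical qHTS of compounds, final roughly 60 µM downward over six points, against 10 nM purified firefly luciferase using Km concentrations of substrates (10 uM D-luciferin, 10 uM ATP) in Tris acetate pH 7.5 buffer; luminescence output.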
ELG1 genotox: genotoxicity induction in ELG1-luciferase HEK293T cells. HEK293T ELG1-luciferase reporter, luminescence, 16 h. AID 504466. actives 1.3% (n = 330,000). Potency, µM (top dose mostly 46 µM), for inactives: at the highest dose activity change, positive = activation, most hits filed as activators; note: % of control where 0% means no effect; nearly all actives have a fitted effect of over 60% in size
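16 hr compound incubation (37 °C, 5% CO2) of HEK293T cells carrying luciferase-tagged ELG1; luciferase then measured by ONE-Glo luminescence after 30 min at RT.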
Luc counter: counter-screen: inhibitors of Kinase-Glo firefly luciferase; AID 1379; Kinase-Glo luciferase, ATP luminescence, 8 min; Potency, µM (top dose mostly 38.3 µM), inactives show at the top dose activity change, negative = inhibition, hits mostly inhibitors; actives 0.28% (n = 200,000); Q27757; note: % is set by controls: 0 for no effect and ±100 for the full control effect; nearly all actives have a fitted effect of over 60% in size
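Kinase-Glo luciferase light output from ATP and luciferin was measured with 10 uM ATP, within the enzyme's linear range. Buffer: 50 mM imidazole pH 7.2, 50 mM KCl, 7 mM MgCl2, 0.01% Tween 20, 0.05% BSA; luminescence read after 8 min at ambient temperature.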
SMN2 splice enh: increases expression of the SMN2 splice variant | HEK293 SMN2-luciferase splicing reporter, luminescence, 30-36 h | Potency, µM (doses to about 46.1 µM), without a hit: at the highest dose activity change, positive = activation, most hits filed as activators | actives 2.8% (n = 210,000) | AID 1458; note: % of control where 0% means no effect; nearly all actives have a fitted effect of over 55% in size
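qHTS luciferase splicing reporter: luminescence rises when SMN2 exon 7 is included in transfected HEK293 cells. Compound exposure lasted 30-36 h at 37C, with 4.5 mM final sodium butyrate as control, followed by a ONE-Glo read.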
Rab9 promoter act: Rab9 promoter activation | Huh7 Rab9 promoter-luciferase reporter, luminescence, 24 h | Potency, µM (series often up to 9.22 µM), for the others: at the top dose activation, negative = inhibition, usual class: activators | actives 2.8% (n = 320,000) | AID 485297; note: % of control where 0% means no effect; nearly all actives have a fitted effect of over 60% in size
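Luminescence read-out: Huh7 cells stably expressing Rab9-luciferase, treated 24 h with compound at 37 °C, then lysed with luciferase reagent for 10 min at ambient before reading.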
* hit, by the source's call; ? = inconclusive; · = no result shown; [ ] = another dose, or the depositor's remark. This is a sample that favours compounds with a hit; in the whole collection about 7.4% have one here. Calls come from the whole dose curve; as a rule, active = well fitted curve in the direction sought with a large enough effect; inconclusive = small, poorly fitted or top-dose-only effect, or another doubt; inactive = no such curve, though single readings can be large; an effect the other way counts as inactive or inconclusive. Potency is the fitted concentration of half-maximal effect.

SMILES	NPC1 promoter act	FLuc counter	ELG1 genotox	Luc counter	SMN2 splice enh	Rab9 promoter act
Cn1c(/C=C/c2cccc(Br)c2)nc2ccccc2c1=O	28%	15µM*	1%	·	·	-5%[1.84 µM]
CCOC(=O)c1ccc(NC(=O)C(=O)NCc2ccccn2)cc1	4%	-12%	3%	5%	-3%	-2%
O=C(c1ccccc1)c1cc2ccc(O)cc2oc1=O	23%	19µM*	6%	11µM*	0%	14%
COc1cccc2cc(C(=O)NCCc3c(C)[nH]c4ccc(F)cc34)c(=O)oc12	·	6%	·	·	4%	·
CCOC(=O)CNc1ncnc2c1nnn2C	·	1%	·	·	·	·
CCOC(=O)c1ccc(N=c2scc(C)n2CC)cc1	?	11µM*	?	2%	25µM*	2µM*
COc1ccc(C(=O)OCC(=O)Nc2c(C)n(C)n(-c3ccccc3)c2=O)cc1	·	·	1%	·	·	·
Cc1ccc2nc(-c3ccc(Cl)c(NC(=O)c4cccnc4)c3)oc2c1	·	0.6µM*	·	·	-4%	·
N=C(C[C@@H](O)COc1ccccc1-c1ccccc1)N1CCCCC1	·	·	·	-4%	·	·
Cc1ccc(NC(=O)CSc2nncc3ccccc23)cc1	-6%	-25%	0%	·	·	3%
NCCCCCc1nnc(SCc2ccc(F)cc2)o1	·	-4%	·	·	-3%	·
Cc1ccc(C(=O)NCC(=O)NC2CCC(C)CC2)s1 (stereo not given)	0%	2%	6%	·	·	2%
O=C(NC(=S)Nc1ccc(N2CCOCC2)cc1)c1cccs1	?	24µM*	9%	-3%	·	0.79µM*
Cc1nc2ccc(NC(=O)c3ccc(Br)o3)cc2s1	2.8µM*	15µM*	-3%	-7%	11µM*	2.5µM*
COc1c(C(=O)Nc2ccc(Cc3ccncc3)cc2)ccc2ccccc12	4%	19µM*	0%	2%	-54%	-4%
CC1(C)CC(=O)C(N=Nc2ccc(Cl)cc2)=C(O)C1	-6%	4.8µM*	?	0%	14µM*	5%
Nc1c(-c2nc(-c3cccs3)no2)nnn1-c1cccc(Cl)c1	·	-3%	·	·	·	·
CCn1nnnc1SCC(=O)c1ccc2c(c1)OCCO2	?	19µM*	3%	-10%	-4%	?
Cc1ccc(C)c(NC(=O)C(Cc2ccccc2)N2Cc3ccccc3C2=O)c1 (stereo not given)	·	-14%	·	·	·	·
COc1ccc(-c2noc(-c3ccc(NC4CCCCC4)c([N+](=O)[O-])c3)n2)cc1	·	0%	·	·	·	·
CC(C)=CCC1=C(O)[C@](O)(CC=C(C)C)C(=O)C(C(=O)CC(C)C)=C1O	·	·	·	-1%	-12%	·
Cc1ccc(/C=N/Nc2nc3ccccc3[nH]2)s1	2.8µM*	5.4µM*	?	-11%	10µM*	2.2µM*
Cc1ccc(C(=O)Nc2nc(-c3nnn(-c4cccc(Cl)c4C)c3C)ns2)cc1C	·	-8%	·	·	·	·
CN1C(=O)Cc2cc(S(=O)(=O)CCC(=O)N3CCN(c4cccc(Cl)c4)CC3)ccc21	·	-5%	·	·	·	·
CC(C)(C)NC(=S)NNC(=O)c1ccc2ncccc2c1	?	?	24%	1%	14µM*	0.5µM*
SMILES	NPC1 promoter act	FLuc counter	ELG1 genotox	Luc counter	SMN2 splice enh	Rab9 promoter act
CC(C)(C)NC(=O)NC(=O)Cn1ccsc1=N	-3%	4%	1%	-4%	3%	1%
CCOc1ccccc1-c1nc(-c2ccc(C)nc2OC)no1	4.5µM*	9.5µM*	?	-2%	?	3.2µM*
CCc1ccc(CNc2ccc3c(c2)ncn3CC)cc1	2.5µM*	11µM*	?	·	·	2.5µM*
COc1ccc(NC(=O)NC2CCCc3ccccc32)cc1OC (stereo not given)	?	?	6.5µM*	·	·	0%
CCOc1ccccc1C(=O)Nc1c(NC)c2ccccc2oc1=O	·	7%	·	·	-1%	·
O=C(O)[C@H](C1NCCS1)N1Cc2ccccc2C1 (stereo not given in full)	·	·	·	0%[7.66 µM]	-7%[9.22 µM]	·
CC(C)c1nnc(NC(=O)c2cccc(NC(=O)C(F)(F)F)c2)s1	3.5µM*	21µM*	?	4%	14µM*	1.3µM*
COc1ccc(C2CC2C(=O)c2ccccn2)cc1 (stereo not given)	?	17µM*	6%	0%	12%	?
C/C(=N\NC(=O)c1ccc(Br)cc1)c1ccccc1	0.56µM*	3.4µM*	?	-9%	13µM*	1.3µM*
NNC(=O)c1cc2cc(Oc3ccccc3)ccc2[nH]1	1%	-12%	-3%	·	·	6%
O=C(NNC(=S)NC1CCCCC1)c1ccc2c(c1)OCO2	?	?	5%	4%	5.6µM*	1µM*
COc1ccc(CC(=O)NCc2nc3cccnc3n2Cc2ccc(C)cc2)cc1OC	·	-1%	·	·	·	·
CCOc1ccc(NC(=O)CC2C(=O)OCCN2CC)cc1 (stereo not given)	·	-5%	·	·	-17%	·
O=C(Nc1ncccc1O)c1ccc(Oc2ccccc2)cc1	1.8µM*	6.7µM*	9.2µM*	·	·	2.8µM*
COC(=O)C1=C(CN2CCN(C)CC2)NC(=O)NC1c1cc(C)ccc1C (stereo not given)	-2%	0%	-1%	-1%	14%	-10%
O=C(Nc1ccc(SC(F)F)cc1)c1cc(-c2ccc3c(c2)OCCO3)on1	·	5.4µM*	·	·	·	·
Cc1cc(-c2ccccc2)c2c(n1)sc1c(O)cc(=O)[nH]c12	-1%	-1%	0%	·	·	6%
Cc1cc(N/N=C/c2ccc(O)cc2O)c2ccccc2n1	9%	1%	5%	·	·	0%
Cn1cc(C=O)c2ccccc21	-2%	4%	0%	-1%	·	-9%
CC1(C)Cc2c(sc(NC(=O)c3ccccc3)c2C(=O)O)CO1	?	6.7µM*	-2%	-2%	?	?
Cc1nc2c(-c3ccccc3)c(C)nn2c(C)c1CCC(=O)NCc1ccc(Cl)cc1	·	-1%	·	·	-3%	·
O=c1[nH]c2ccccc2nc1/C=C/c1ccc(F)cc1	3.2µM*	2.4µM*	21%	·	·	4µM*
O=C(Nc1cc(F)ccc1F)C1COc2ccccc2C1 (stereo not given)	·	-2%	·	·	·	·
